Data published in PubChem BioAssay (NCI).
“And” between values parts separate entries of the source, which are not always exact repeats. Identical values can stand only once. About 83,000 compounds went through this panel and 20% of them were active in at least one assay; those are over-represented in the sample as a whole.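 Results are percent growth after 48 hours of single-concentration exposure. 100 means growth as in untreated cells, lower positive values show inhibition; negative values down to -100 show cell death.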 Unmarked numbers belong to inactive results. The source made the active and inactive calls. The calls were made as follows: active = growth percent below 10; inactive = the rest.

Assays:
Experiment in all cases: NCI-60 one-dose screen, 48 h (100 = growth as untreated, 0 = no growth, -100 = all killed)
Conditions in all cases: 10 µM unless noted
NCI-H23 lung = system: NCI-H23 lung
NCI-H226 lung = system: NCI-H226 lung
NCI-H322M lung = system: NCI-H322M lung
HOP-62 NSCLC = system: HOP-62 NSCLC
NCI-H460 lung = system: NCI-H460 lung
HOP-92 NSCLC = system: HOP-92 NSCLC
NCI-H522 lung = system: NCI-H522 lung
A549/ATCC NSCLC = system: A549/ATCC NSCLC
786-0 renal = system: 786-0 renal
COLO 205 colon = system: COLO 205 colon
DU-145 prostate = system: DU-145 prostate
K-562 leukemia = system: K-562 leukemia
MALME-3M melanoma = system: MALME-3M melanoma
MDA-MB-231 breast = system: MDA-MB-231 breast
RXF 393 renal = system: RXF 393 renal
SF-268 CNS = system: SF-268 CNS
SF-295 CNS = system: SF-295 CNS
SF-539 CNS = system: SF-539 CNS
UACC-257 melanoma = system: UACC-257 melanoma
M14 melanoma = system: M14 melanoma

SMILES | growth (NCI-H23 lung) | growth (NCI-H226 lung) | growth (NCI-H322M lung) | growth (HOP-62 NSCLC) [%] | growth (NCI-H460 lung) | growth (HOP-92 NSCLC) | growth (NCI-H522 lung) | growth (A549/ATCC NSCLC) | growth (786-0 renal) | growth (COLO 205 colon) | growth (DU-145 prostate) | growth (K-562 leukemia) | growth (MALME-3M melanoma) | growth (MDA-MB-231 breast) | growth (RXF 393 renal) | growth (SF-268 CNS) | growth (SF-295 CNS) | growth (SF-539 CNS) | growth (UACC-257 melanoma) | growth (M14 melanoma) [%]
Cc1ccc(S(=O)(=O)n2cc([C@@]3(O)C[C@H](CSC#N)OC3=O)c3ccccc32)cc1 | 82% | 85.3% | 106% | 100 | 86.3% | -28.2% (active) | 86.3% | 70.6% | 95.6% | 59.2% | 43.9% | 48.5% | 61.7% | 55.3% | 50.9% | 72.4% | 94.8% | 51.2% | 96.1% | –
COc1cc(/C=C\[N+](=O)[O-])ccc1OCc1ccccc1 | 34.6% | 105% | 94.5% | 30.7 | 62.4% | 66.3% | 73.5% | 64.7% | -17.4% (active) | 32.7% | 44.3% | 0.133% (active) | 77.9% | 12.5% | -86.1% (active) | 19.4% | 48.7% | 30.8% | 61.8% | –
C[C@@H]1C/C=C\C(=O)O[C@H](/C=C/C#C/C=C/C(C)(C)[C@@H](O)c2cccc(O)c2Br)[C@@H](C)/C=C/[C@H](C)C[C@H](OC(N)=O)C1 | 40.6% | 20.1% | 54.1% | 13.1 | 17.1% | 9.34% (active) | 16.7% | 28.5% | 37.2% | -26.1% (active) | 47.6% | 6.76% (active) | 28.4% | 2.09% (active) | 27.4% | 40.4% | -6.34% (active) | 30.6% | -11.1% (active) | –
N#CC(N)c1ccccc1 (stereo not given) | 109% | 100% | 113% | 114 | 102% | 113% | 109% | 109% | 105% | 116% | 106% | 116% | 98.9% | 108% | 112% | 102% | 102% | 103% | 101% | 99.8
C[C@]12CCc3nc(-c4ccc(O)c(O)c4)sc3C1=CC[C@@H]1[C@@H]2CC[C@]2(C)C(=O)CC[C@@H]12 | 69% | 65% | 80% | 80.8 | 93.8% | 56.3% | 8.61% (active) | 61.2% | 75.3% | 55.4% | 75.3% | 56% | 62.9% | 56% | 91.2% | 81.5% | 104% | 56.4% | 91.4% | –
O=C(O)C(O)c1ccc(Cl)cc1 (stereo not given) | 99.1% and 107% | 97% and 103% | 101% and 118% | 107 | 106% and 114% | 112% | 100% and 88.1% | 107% and 95.6% | 97.6% and 96.7% | 106% and 116% | 112% and 109% | 118% | 110% and 102% | 96.8% and 119% | 88.5% and 122% | 110% and 101% | 101% and 116% | 97.5% and 118% | 109% and 91.8% | –
CC[C@H](CC[C@@H](C)[C@H]1CC[C@H]2[C@@H]3CC[C@H]4C[C@]5(CC[C@]4(C)[C@H]3CC[C@]12C)OO[C@](C)(C(F)(F)F)O5)C(C)C | 92.3% | 89.7% | 91.5% | 81.7 | 95.1% | 87.4% | 92.8% | 95.3% | 97% | 96.4% | 97.2% | 93.9% | 86% | 94.5% | 106% | 87.4% | 94.6% | 97.8% | 95.3% | 97.1
